Calls of active or inactive are those of the source. Rule for the calls: active = hit-call score of the fitted dose curve at least 0.9, where 1 is the maximum; inactive = score below 0.9.
Read-out: Urokinase-type plasminogen activator receptor (uPAR), PLAUR (gene 5329)
Test: BSK_BE3C_uPAR: BioMAP Diversity Plus: BE3C Assay for Urokinase-type plasminogen activator receptor (uPAR) Biomarker Activity (AID 2283039);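 for outcome: cells exposed to compound for one day before measurement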
Details: primary human bronchial epithelial cells; actives raise or lower the signal
Protocol: BSK_BE3C is a cell-based, multiplexed-readout assay that uses bronchial epithelial cell, a human lung primary cell, with measurements taken at 24 hours after chemical dosing in a 96-well plate.BSK_BE3CAR is an assay component measured in the BSK_BE3C assay. It measures uPAR antibody related to regulation of gene expression using ELISA technology.Data from the assay component BSK_BE3CAR was analyzed into 1 assay endpoint. This assay endpoint, BSK_BE3CAR, was analyzed with bidirectional fitting relative to DMSO as the negative control and baseline of activity. Using a type of binding reporter, gain or loss-of-signal activity can be used to understand changes in the signaling as they relate to the gene PLAUR. Furthermore, this assay endpoint can be referred to as a primary readout, because this assay has produced multiple assay endpoints where this one serves a signaling function. To generalize the intended target to other relatable targets, this assay endpoint is annotated to the cytokine intended target family, where the subfamily is plasmogen activator.
The levels of cell surface (or secreted, indicated by the prefix "s") biomarker endpoints were measured by ELISA. Overt cytotoxicity to cells in confluent adherent cultures (all systems other than the BT system) was assessed by measuring total protein levels using sulforhodamine B (SRB) staining in parallel cultures at the time of biomarker measurements, indicated as SRB endpoints. For proliferation assays for adherent cell types, individual cell types are cultured at sub-confluence and relative cell numbers quantified by SRB staining at time points optimized for each system (48 h: 3C and CASM3C systems; 72 h: BT and HDF3CGF systems; 96 h: SAg system). SRB was performed by staining cells with 0.1% SRB after fixation with 10% TCA and reading wells at 560 nm.Viability and proliferation of PBMC (T cells) was quantified by Alamar Blue reduction for the SAg and BT systems. For PBMC viability (referred to as PBMC Cytotoxicity within the assay endpoint names), cells were plated (75,000/well in a 96-well plate) and then chemical samples added for 1 h before addition of activators, SEB and TSST-1 (20 ng/mL final concentration each). Cells were incubated for 90 h. Then, Alamar Blue (20 uL/well) (Invitrogen, Cat DAL1100) was added for 6 h, and the plates were read with a fluorescence microplate reader at 546/580 nm (excitation/emission). For PBMC proliferation, cells were plated and activated as above but incubated for only 16 h prior to addition of Alamar Blue. Plates were read after 6 h.

| Structure (SMILES) | outcome | AC50 |
| --- | --- | --- |
| CC(C)(O)c1coc(S(=O)(=O)NC(=O)Nc2c3c(cc4c2CCC4)CCC3)c1 | inactive | – |
| CCc1cc(SCc2sc(-c3ccc(C(F)(F)F)cc3)nc2CN2CCN(c3ccc(OC)cc3)CC2)ccc1OCC(=O)O | – | 5.38 µM (active) |
| NC(=O)NO | inactive | – |
| CCOC(=O)c1ccc(C2CCC(NC[C@H](O)COc3ccc(O)c(NS(C)(=O)=O)c3)CC2)cc1 (stereo not given in full) | inactive | – |
| COc1ccc2sc(C(=O)Nc3nnn[nH]3)c(OC(C)C)c2c1 | inactive | – |
| CCN(C(=O)c1cc(C)cc(OC[C@H](C)Nc2ccncc2)c1)C(C)C | inactive | – |
| CC(C)CCCCCCCOC(=O)CCCCC(=O)OCCCCCCCC(C)C | inactive | – |
| CN(C)c1ccc(Cc2ccc(N(C)C)cc2)cc1 | inactive | – |
| O=C(O)CC(O)C(=O)O (stereo not given) | inactive | – |
| CC(C)=CCC/C(C)=C/CO | inactive | – |
| O=C(O)c1cccc(Oc2ccccc2)c1 | inactive | – |
| CCNc1ccccc1 | inactive | – |
| COCCOc1cc2cc(C(=O)NC3CCN(C(C)C)CC3)n(CC(=O)Nc3ccc(Cl)cn3)c2cn1 | inactive | – |
| O=c1[nH]c2ccc(S(=O)CCN3CCC(Cc4ccc(F)cc4)CC3)cc2o1 (stereo not given) | inactive | – |
| CC[C@H]1CC[C@H](NCc2cc3c(cc2OC)[C@H]2C[C@H]2C(=O)N3C)[C@H](c2ccccc2)N1 | inactive | – |
| Cc1c(-c2cccnc2)c2ccccc2n1CCCCC(=O)O | inactive | – |
| CC(=O)OC[C@H]1O[C@@](COC(C)=O)(O[C@H]2O[C@H](COC(C)=O)[C@@H](OC(C)=O)[C@H](OC(C)=O)[C@H]2OC(C)=O)[C@@H](OC(C)=O)[C@@H]1OC(C)=O | inactive | – |
| CCCCCCCCCCCCc1ccccc1 | inactive | – |
| C=CC(=C)CCC=C(C)C | inactive | – |
| Cn1cnc([N+](=O)[O-])c1Sc1ncnc2nc[nH]c12 | inactive | – |

| Structure (SMILES) | outcome | AC50 |
| --- | --- | --- |
| C1N2CN3CN1CN(C2)C3 | inactive | – |
| COC(=O)c1ccccc1O | inactive | – |
| CCCCCCc1ccc(O)cc1O | – | 34.1 µM (active) |
| CC(C)CCO | inactive | – |
| O=c1n(CC2CO2)c(=O)n(CC2CO2)c(=O)n1CC1CO1 (stereo not given) | inactive | – |
| CC(O)CN(CCN(CC(C)O)CC(C)O)CC(C)O (stereo not given) | inactive | – |
| C=CCCCCCCCCC(=O)O | inactive | – |
| O=C(O)c1cc(N=Nc2ccc(S(=O)(=O)Nc3ccccn3)cc2)ccc1O | inactive | – |
| Cc1ccc(S(=O)(=O)O)cc1C | inactive | – |
| COc1ccc(-n2nc(C(F)F)cc2-c2ccc(S(C)=O)cc2)cc1 (stereo not given) | inactive | – |
| CC(C)=CCC/C(C)=C\CO | inactive | – |
| CCOC(=O)COc1ccc2c(c1)CC(NCC(O)c1cccc(Cl)c1)CC2 (stereo not given) | inactive | – |
| CC[C@H]1OC(=O)[C@H](C)[C@@H](O[C@H]2C[C@@](C)(OC)[C@@H](O)[C@H](C)O2)[C@H](C)[C@@H](O[C@@H]2O[C@H](C)C[C@H](N(C)C)[C@H]2O)[C@](C)(O)C[C@@H](C)C(=O)[C@H](C)[C@@H](O)[C@]1(C)O | inactive | – |
| CC1=CC(=O)CC(C)(C)C1 | inactive | – |
| CCOc1cccc(-n2cc(C(=O)N3CCN(c4cc(C(=O)O)c5ccccc5c4)CC3)nc2-c2ccc(C)cc2)c1 | – | 15.7 µM (active) |
| CC(=O)c1ccc2c(c1)[C@H](NC(=O)c1ccc(F)cc1)[C@@H](O)C(C)(C)O2 | inactive | – |
| C1=CCCC=CCCC=CCC1 | inactive | – |
| O=C(CCCCCCCCc1cccnc1)N1CCC(C=C(c2ccccc2)c2ccccc2)CC1 | – | 17.9 µM (active) |
| CNCc1ccc(NC(=O)c2c[nH]c3c2C(=O)CCC3)cc1 | inactive | – |
| Nc1nc2ncc(CNc3ccc(C(=O)N[C@@H](CCC(=O)O)C(=O)O)cc3)nc2c(=O)[nH]1 | inactive | – |

— PubChem BioAssay (EPA / NIEHS)
